# Reference: PubChem BioAssay (EPA / NIEHS)
# Inconclusive results are not listed. Active and inactive are the calls of the source. Rule for the calls, unless noted: active = hit-call score of the fitted dose curve at least 0.9, where 1 is the maximum; inactive = score below 0.9.
# Molecular target: human Vitamin D Receptor (VDR), VDR (gene 7421) (UniProt P11473)
# Experiment: ATG_VDR_TRANS: Attagene TRANS-FACTORIAL HepG2 Assay for human Vitamin D Receptor (VDR) (AID 2283022; active = hit-call score of the fitted dose curve at least 0.9, where 1 is the maximum)
# Conditions: not given
# Method in brief: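 Fluorescence of labelled reporter cDNA fragments, resolved by capillary electrophoresis, gives mRNA induction after 24 h treatment of HepG2 cells carrying transfected Gal4-fusion reporter units. Activity is fitted in the positive direction with DMSO as baseline.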
# human Vitamin D Receptor (VDR), VDR (gene 7421), sequence (P11473 whole entry, looked up): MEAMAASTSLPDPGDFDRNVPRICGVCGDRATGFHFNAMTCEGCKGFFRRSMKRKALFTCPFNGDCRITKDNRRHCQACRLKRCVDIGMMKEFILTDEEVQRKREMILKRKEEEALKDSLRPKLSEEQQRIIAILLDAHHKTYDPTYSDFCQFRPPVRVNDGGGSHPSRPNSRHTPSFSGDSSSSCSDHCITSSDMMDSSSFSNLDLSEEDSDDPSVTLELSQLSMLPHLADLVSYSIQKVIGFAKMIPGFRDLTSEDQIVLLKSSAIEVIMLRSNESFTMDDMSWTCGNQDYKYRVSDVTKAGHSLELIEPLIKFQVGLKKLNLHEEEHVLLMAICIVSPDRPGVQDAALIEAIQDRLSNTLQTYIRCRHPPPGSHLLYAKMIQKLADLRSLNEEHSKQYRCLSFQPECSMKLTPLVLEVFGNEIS
SMILES,outcome,AC50
O=C1OC(=O)C2C3C=CC(C3)C12 (configuration not stated),inactive,
CCCCCCCCCCCCCCCO,inactive,
CC[C@H]1CC[C@H](NCc2cc3c(cc2OC)[C@H]2C[C@H]2C(=O)N3C)[C@H](c2ccccc2)N1,inactive,
O=C(CCCCCCCCc1cccnc1)N1CCC(C=C(c2ccccc2)c2ccccc2)CC1,,100 µM (active)
CC(C)(O)c1coc(S(=O)(=O)NC(=O)Nc2c3c(cc4c2CCC4)CCC3)c1,inactive,
Cc1ccc(S(=O)(=O)O)cc1C,inactive,
CCOc1cccc(-n2cc(C(=O)N3CCN(c4cc(C(=O)O)c5ccccc5c4)CC3)nc2-c2ccc(C)cc2)c1,inactive,
CCCCCCCCO,inactive,
Nc1nc2ncc(CNc3ccc(C(=O)N[C@@H](CCC(=O)O)C(=O)O)cc3)nc2c(=O)[nH]1,inactive,
Cn1c(=O)cc(Oc2ccc(F)cc2F)c2cnc(NCC(C)(C)O)nc21,inactive,
COC(=O)CC(=O)OC,inactive,
Nc1cccc(N)c1,inactive,
CC[C@H](C)C(=O)O[C@H]1C[C@@H](C)C=C2C=C[C@H](C)[C@H](CC[C@@H]3C[C@@H](O)CC(=O)O3)[C@H]21,inactive,
CC[C@H]1OC(=O)[C@H](C)[C@@H](O[C@H]2C[C@@](C)(OC)[C@@H](O)[C@H](C)O2)[C@H](C)[C@@H](O[C@@H]2O[C@H](C)C[C@H](N(C)C)[C@H]2O)[C@](C)(O)C[C@@H](C)C(=O)[C@H](C)[C@@H](O)[C@]1(C)O,inactive,

# Read-out: not listed separately
# Experiment: BSK_3C_SRB: Viability Assessment in the BioMAP Diversity Plus: 3C Assay (AID 2283023);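 note: cells read 24 h after compound dosing; fitted both ways against DMSO so a hit may be signal rise or drop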
# Conditions: primary human endothelial cells (HUVEC)
# Method in brief: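 Cells were dosed with chemical, cultured 24 h, fixed with 10% TCA, stained with 0.1% SRB and read at 560 nm. Human umbilical vein endothelium was used; DMSO served as negative control and baseline.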
SMILES,AC50,outcome
CCOC(=O)COc1ccc2c(c1)CC(NCC(O)c1cccc(Cl)c1)CC2 (configuration not stated),26.7 µM (active),
O=C1OC(=O)C2C3C=CC(C3)C12 (configuration not stated),,inactive
O=P(OC(CCl)CCl)(OC(CCl)CCl)OC(CCl)CCl,,inactive
CCCCCCCCCCCCCCCO,36.8 µM (active),
COCCOCCOCCOC,,inactive
CC(C)=CCCC(C)CCO (configuration not stated),,inactive
C1=CCCC=CCCC=CCC1,,inactive
CC[C@H]1CC[C@H](NCc2cc3c(cc2OC)[C@H]2C[C@H]2C(=O)N3C)[C@H](c2ccccc2)N1,,inactive
O=C(CCCCCCCCc1cccnc1)N1CCC(C=C(c2ccccc2)c2ccccc2)CC1,8.88 µM (active),
CC(C)(O)c1coc(S(=O)(=O)NC(=O)Nc2c3c(cc4c2CCC4)CCC3)c1,,inactive
CCN(C(=O)c1cc(C)cc(OC[C@H](C)Nc2ccncc2)c1)C(C)C,,inactive
Cc1ccc(S(=O)(=O)O)cc1C,,inactive
CNS(=O)(=O)c1cc(C(=O)N2CCC(CCN3C4CCC3CC(n3c(C)nc5ccccc53)C4)(c3cccc(F)c3)CC2)c(Cl)cc1F (configuration not stated),20.6 µM (active),
CCCCC(CC)COC(=O)CCCCCCCCC(=O)OCC(CC)CCCC (configuration not stated),,inactive
O=C(NS(=O)(=O)/C=C/c1ccccc1)c1ccc(F)cc1Cl,,inactive
CCOc1cccc(-n2cc(C(=O)N3CCN(c4cc(C(=O)O)c5ccccc5c4)CC3)nc2-c2ccc(C)cc2)c1,16.8 µM (active),
O=C(OC[C@H]1O[C@@H](OC(=O)c2cc(O)c(O)c(OC(=O)c3cc(O)c(O)c(O)c3)c2)[C@H](OC(=O)c2cc(O)c(O)c(OC(=O)c3cc(O)c(O)c(O)c3)c2)[C@@H](OC(=O)c2cc(O)c(O)c(OC(=O)c3cc(O)c(O)c(O)c3)c2)[C@@H]1OC(=O)c1cc(O)c(O)c(OC(=O)c2cc(O)c(O)c(O)c2)c1)c1cc(O)c(O)c(OC(=O)c2cc(O)c(O)c(O)c2)c1,9.7 µM (active),
COCCOc1cc2cc(C(=O)NC3CCN(C(C)C)CC3)n(CC(=O)Nc3ccc(Cl)cn3)c2cn1,,inactive
CCc1cc(SCc2sc(-c3ccc(C(F)(F)F)cc3)nc2CN2CCN(c3ccc(OC)cc3)CC2)ccc1OCC(=O)O,5.75 µM (active),
CCCCCCCCO,,inactive
CC(C)CCCCCCOC(=O)c1ccc(C(=O)OCCCCCCC(C)C)c(C(=O)OCCCCCCC(C)C)c1,,inactive
Nc1nc2ncc(CNc3ccc(C(=O)N[C@@H](CCC(=O)O)C(=O)O)cc3)nc2c(=O)[nH]1,,inactive
Cn1c(=O)cc(Oc2ccc(F)cc2F)c2cnc(NCC(C)(C)O)nc21,,inactive
CC(=O)OCCC(C)C,,inactive
COC(=O)CC(=O)OC,,inactive
Cc1c(-c2cccnc2)c2ccccc2n1CCCCC(=O)O,,inactive
Nc1cccc(N)c1,,inactive
CC[C@H](C)C(=O)O[C@H]1C[C@@H](C)C=C2C=C[C@H](C)[C@H](CC[C@@H]3C[C@@H](O)CC(=O)O3)[C@H]21,9.87 µM (active),
COC(=O)c1ccccc1O,,inactive
CC[C@H]1OC(=O)[C@H](C)[C@@H](O[C@H]2C[C@@](C)(OC)[C@@H](O)[C@H](C)O2)[C@H](C)[C@@H](O[C@@H]2O[C@H](C)C[C@H](N(C)C)[C@H]2O)[C@](C)(O)C[C@@H](C)C(=O)[C@H](C)[C@@H](O)[C@]1(C)O,,inactive

# Read-out: Matrix Metallopeptidase 1 (MMP1), MMP1 (gene 4312)
# Experiment: BSK_BE3C_MMP1: BioMAP Diversity Plus: BE3C Assay for Matrix Metallopeptidase 1 (MMP1) Biomarker Activity (AID 2283024)
# Conditions: primary human bronchial epithelial cells; actives raise or lower the signal
# Method in brief: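 Dose cells, wait 24 h, run MMP1 ELISA; cells are human bronchial epithelial primaries. Both increases and decreases relative to DMSO counted.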
SMILES,outcome,AC50
O=C1OC(=O)C2C3C=CC(C3)C12 (configuration not stated),inactive,
COCCOCCOCCOC,inactive,
CC(C)=CCCC(C)CCO (configuration not stated),inactive,
CNS(=O)(=O)c1cc(C(=O)N2CCC(CCN3C4CCC3CC(n3c(C)nc5ccccc53)C4)(c3cccc(F)c3)CC2)c(Cl)cc1F (configuration not stated),,20 µM (active)
CCCCC(CC)COC(=O)CCCCCCCCC(=O)OCC(CC)CCCC (configuration not stated),inactive,
O=C(NS(=O)(=O)/C=C/c1ccccc1)c1ccc(F)cc1Cl,inactive,
CCOc1cccc(-n2cc(C(=O)N3CCN(c4cc(C(=O)O)c5ccccc5c4)CC3)nc2-c2ccc(C)cc2)c1,,33.4 µM (active)
O=C(OC[C@H]1O[C@@H](OC(=O)c2cc(O)c(O)c(OC(=O)c3cc(O)c(O)c(O)c3)c2)[C@H](OC(=O)c2cc(O)c(O)c(OC(=O)c3cc(O)c(O)c(O)c3)c2)[C@@H](OC(=O)c2cc(O)c(O)c(OC(=O)c3cc(O)c(O)c(O)c3)c2)[C@@H]1OC(=O)c1cc(O)c(O)c(OC(=O)c2cc(O)c(O)c(O)c2)c1)c1cc(O)c(O)c(OC(=O)c2cc(O)c(O)c(O)c2)c1,,10.8 µM (active)
CCCCCCCCO,inactive,
CC(C)CCCCCCOC(=O)c1ccc(C(=O)OCCCCCCC(C)C)c(C(=O)OCCCCCCC(C)C)c1,inactive,
CC(=O)OCCC(C)C,inactive,
Nc1cccc(N)c1,inactive,
COC(=O)c1ccccc1O,inactive,
